Screening data: PubChem, National Center for Advancing Translational Sciences (NCATS)
HT1080NT lethal = kills 2HG-producing HT-1080-NT fibrosarcoma cells; 1.6% of 360,000 active; Potency, µM (doses to about 46.1 µM), for inactives: top-dose activity, negative = less viability, actives largely listed as cytotoxic; HT-1080-NT fibrosarcoma viability, CellTiter-Glo ATP luminescence, 48 h;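 further: NT is the 2HG producing partner of a matched IDH1 knockdown line; potency means the concentration at half of the fitted maximal effect; 0% = DMSO-treated cells and -100% = media-only wells without cells; nearly all actives have a fitted effect of over 55% in size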
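Viability of the 2HG-overproducing fibrosarcoma line after 48 hours of compound exposure at 37 degrees C was determined by luminescence with CellTiter-Glo, and concentration-effect curves were then fitted and categorized.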
TDP1 cell CPT = growth inhibition of DT40 Tdp1-/-;hTDP1 cells with camptothecin (screen for TDP1 inhibitors) | chicken DT40 Tdp1-/-;hTDP1 cells + 20 nM CPT, ATP luminescence, 48 h | Potency, µM (titrated, usually from 46.2 µM), for the others: top-dose activity change, negative = growth inhibition, usual class: inhibitors | 12% of 420,000 active | AID 686979; further: potency means the concentration at half of the fitted maximal effect; nearly all actives have a fitted effect of over 55% in size
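Cell growth measured by CellTiter-Glo luminescence after a minimum 48 h, 37 C compound exposure with 20 nM CPT in Tdp1-knockout DT40 cells stably expressing hTDP1, seeded 400/well; qHTS titration format.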
IL1B secr inh = inhibitors of inflammasome signaling (IL-1 beta secretion); activity change, % at 57.5 µM; 4.7% of 360,000 active; THP-1 LPS/ATP IL-1B secretion, AlphaLISA, 16 h; stronger effect = lower value; in the data active means activity change below about -50%; inconclusive means mostly about -30% to -49%
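Secreted IL-1B measured by AlphaLISA bead assay after 16 h compound exposure of THP-1 cells; compounds (final up to 57.5 uM) added 1 h before LPS (250 ng/mL) and ATP (1.25 mM) stimulation; lower signal means less secretion.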
HT1080 IDH1KD tx = kills HT-1080 cells with IDH1 knockdown | HT-1080 IDH1 knockdown viability, ATP luminescence, 48 h | Potency, µM (top dose mostly 46.1 µM), for inactives: at the top dose activity, negative = toxicity, hits mostly cytotoxic | 2% of 360,000 active | AID 686971;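 further: potency means the concentration at half of the fitted maximal effect; 0% = DMSO wells and -100% = cell-free medium wells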
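HT-1080-IDH1KD cells (IDH1 knocked down), 750/well in RPMI with 5% FBS, treated with compound 48 h at 37 degrees C. Viability by CellTiter-Glo luminescence, normalised to DMSO and no-cell wells; concentration-response curves classed.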
TDP1 cell noCPT = qHTS for Inhibitors of human tyrosyl-DNA phosphodiesterase 1 (TDP1): qHTS in cells in absence of CPT; 15% of 420,000 active; Potency, µM (titrated, usually from 46.2 µM), without a hit: at the top dose activity change, negative = growth inhibition, hits mostly inhibitors; DT40 Tdp1-/- hTDP1 cells, no CPT, ATP luminescence, 48 h; further: potency means the concentration at half of the fitted maximal effect; nearly all actives have a fitted effect of over 55% in size
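Camptothecin absent (DMSO only). Human TDP1-complemented DT40 knockout cells, 400 cells/well, 37 °C for minimum 48 hr; ATP measured via CellTiter-Glo, 30 min dark incubation, luminescence.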
* marks the source's active call; other numbers are inactive results; u = inconclusive; x = no result shown. In the library only some 19% were active in any assay of this set; here they are far more common. Unless noted, the call rests on the fitted dose curve; in most records, active means well fitted curve in the direction sought with a large enough effect; inconclusive means small, poorly fitted or top-dose-only effect, or another doubt; inactive means no such curve, though single readings can be large; an effect the other way counts as inactive or inconclusive. Unless noted, on the % scale 0 is the no-effect control and ±100 the full control effect.

SMILES | HT1080NT lethal | TDP1 cell CPT | IL1B secr inh | HT1080 IDH1KD tx | TDP1 cell noCPT
CCCc1nc2c3ccccc3ccn2c1CC(C)(C)C | u | 9.2µM* | 0 | u | 21µM*
O=C(Cc1ccc(Br)cc1)NCCc1ccc(Cl)cc1Cl | -21% | -25% | -60* | -25% | u
O=S(=O)(c1ccc(SCCO)nc1)N1CCOCC1 | 0% | 5% | 9 | 11% | 13%
Cc1cc(OCC(=O)N(C)Cc2ccccc2)cc(C)c1Cl | -2% | 7% | -3 | -23% | u
CC(C)(C)c1cc(C(=O)O)n(Cc2ccc(Cl)cc2Cl)n1 | -1% | 15µM* | 23 | -8% | -13%
Cc1ccc(Cl)cc1NC(=O)c1cc(NC(=O)C2CCCCC2C(=O)O)ccc1N1CCOCC1 (stereo not drawn) | -20% | u | -6 | -11% | -4%
COCCn1c(=O)cnc2cnc(Oc3ccc(OC)cc3)nc21 | x | -25% | x | x | -17%
COc1ccc(-c2cc3nc(C)c(CCC(=O)NCCc4ccc(Cl)cc4)c(C)n3n2)c(OC)c1 | x | 13µM* | x | x | 29µM*
CC(=O)Nc1cc(-c2ccccc2N(C)C)cn2c(-c3ccc(S(C)(=O)=O)cc3)cnc12 | -21% | u | -12 | -27% | 18µM*
Cc1ccc(-n2c(=O)c3ccc(C(=O)NCc4ccco4)cc3n(CC(=O)Nc3ccccc3C(F)(F)F)c2=O)cc1 | x | -1% | x | x | 1%
C=CC[n+]1cccc2cc(Br)ccc21 | x | -15% | x | x | -17%
COc1ccc(S(=O)(=O)N2CCCC(c3cc(C(=O)NCc4cccnc4)no3)C2)cc1 (stereo not drawn) | u | 23µM* | 3 | 0% | u
COc1ccccc1N1CCN(C(=O)C2CCCN(S(=O)(=O)c3ccc4c(c3)CCCN4C(C)=O)C2)CC1 (stereo not drawn) | -11% | 8.2µM* | 13 | -6% | 8.2µM*
COCC(=O)N1c2nc(C(C)C)nn2C2(CCCCC2)[C@@H]2CCCC[C@@H]21 | x | 2.9µM* | x | x | 2.9µM*
CCOC(=O)C1=C(C)NC(=O)NC1c1cccc(OC)c1OCc1ccccc1Cl (stereo not drawn) | -25% | 8.2µM* | 11 | u | u
COc1cccc(-c2cc3nc(C)c(C)c(N4CCN(C(=O)c5ccoc5)CC4)n3n2)c1 | 0% | 13µM* | 1 | 9% | 8.2µM*
CCOc1cccc(C=NNc2ccc(S(=O)(=O)Nc3ccccc3C(=O)O)cc2[N+](=O)[O-])c1O | -2% | -2% | -3 | -4% | 0%
O=C(COC(=O)C1CCN(S(=O)(=O)c2ccc3c(c2)OCCO3)CC1)Nc1ccc(C(F)(F)F)cc1 | 0% | 12% | 11 | -8% | -17%
CC(NC(=O)/C(C#N)=C/c1ccc([N+](=O)[O-])o1)c1ccccc1 (stereo not drawn) | -23% | 0.65µM* | -105* | 6.5µM* | 0.73µM*
COc1ccc(C(NC(=O)C2CCN(C/C=C/c3ccc(OC(C)=O)c(OC)c3)CC2)c2ccccn2)cc1 (stereo not drawn) | u | u | -17 | u | 21µM*
COCCNc1nc2cc(-c3cccc(Cl)c3)sc2c(=O)n1C | 12% | u | 14 | 2% | u
Cc1cccc(/C=N/NC(=O)Cc2ccc(Cl)cc2)c1O | -27% | 18µM* | 98 | u | u
O=[N+]([O-])c1ccc(N2CCN(C(=S)Nc3ccc(F)cc3F)CC2)cc1 | -13% | 6.5µM* | -8 | -3% | 8.2µM*
CC(=O)c1ccc(NC(=S)NCCCN2CCOCC2)cc1 | 3% | 20% | 0 | 3% | 11%
Cc1ccc(CSc2nc3cccnc3n2Cc2ccc(C(=O)NCc3cccs3)cc2)cc1 | x | -28% | x | x | -3%
CC(C)C1N=C2c3ccccc3N=C(SCc3cc(=O)n4cc(Cl)ccc4n3)N2C1=O (stereo not drawn) | -6% | u | 17 | -8% | 15µM*
FC(F)Oc1ccc(/C=N/c2c(-c3ccc(OC(F)F)cc3)nc3n2CCS3)cc1 | -6% | u | -15 | -2% | u
